The values that follow come from PubChem BioAssay (NCI).

SMILES strings stand for the structures. Several values for one entry are separate records, joined by “and”; a condition that tells them apart may be missing. Identical values can stand only once. About 83,000 compounds went through this panel and 20% of them were active in at least one assay; those are over-represented in the sample as a whole.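 In brief: 96-well plates, 48 h treatment, single concentration, percent growth endpoint.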 A number with no mark means an inactive call. Activity calls are given as the source filed them. Rule for the calls: active = growth percent below 10; inactive = the rest.

For this assay, the system named is MDA-MB-468 breast. Kind of assay: NCI-60 one-dose screen, 48 h (100 = growth as untreated, 0 = no growth, -100 = all killed).

For `O=C(Nc1c(Cl)cccc1Cl)Oc1cccc2cccnc12`, the growth by setting is: (10 µM) 19.5%; (100 µM) -0.346% (active).
As for `CC(=O)O[C@H]1C(=O)[C@@]2(C)[C@H]([C@H](OC(=O)c3ccccc3)[C@]3(O)C[C@H](OC(=O)[C@H](O)[C@@H](NC(=O)c4ccccc4)c4ccccc4)C(C)=C1C3(C)C)[C@]1(OC(C)=O)CO[C@@H]1C[C@@H]2O`, the growth (2.5 µM) was -25.5% (active), the growth (5 µM) is -21.9% (active) and the growth (10 µM) is -19.1% (active).
In the case of `O=c1ccn(C2CC(O)C(COC(c3ccccc3)(c3ccccc3)c3ccccc3)O2)c(=O)[nH]1` (stereo not given), the growth (10 µM) was 101% and the growth (100 µM) was 41.5%.
Taken in the same sequence, the figures for `CN(C)C(=O)c1ccc(SC(=S)NCc2ccccc2)cc1` were 93.9% and -27.4% (active).
For `CCCCCCCCCCCCCCCc1ccc(Cl)c(O)c1Cl` (tested in a mixture with another compound), the growth (0.25 µM) was 8.94% (active) and the growth (10 µM) was 103%.
On to `CS/C(=C\c1ccc(C(=O)c2ccc(C)cc2)n1C)S(C)=O` (stereo not given), for which the growth was 86.1% (10 µM) and 30.8% (100 µM).
Taken in the same sequence, the figures for `CC(=O)/C=C/c1ccc(OCc2ccc(C(C)(C)C)cc2)cc1` were 47.7% and -0.894% (active).
As to `CC(=O)/C=C/c1ccc(OCc2ccc(Cl)cc2)cc1`, the growth is 109% (10 µM) and 1.46% (active) (100 µM).
As for `O=c1[nH]cc(F)c(=O)[nH]1`, the growth reads like this: (10 µM) 64.4%; (50 µM) 58.6%.
On to `CC1(C)OB(c2ccc(Cn3cc(F)c(=O)[nH]c3=O)cc2)OC1(C)C`, for which the growth by setting is: (10 µM) 105%; (50 µM) 13%.
As to `CC(C)(C)c1cc(NC(=O)Cc2ccc(-c3cnc4cc(-c5cnn(CCN6CCOCC6)c5)ccc4n3)cc2)no1`, the growth is, setting by setting: (10 µM) 22.2%; (30 µM) -1.53% (active).
Take `CNC(=O)c1cc(Oc2ccc(CC(=O)Nc3cc(C(C)(C)C)nn3C)cc2)ccn1`: the growth is 28.7% (1 µM), 2.05% (active) (10 µM) and 19.7% (30 µM).
As to `COc1ccc(C(=O)/C=C/c2ccc(OCc3ccc(Cl)cc3)cc2)cc1OC`, the growth reads like this: (10 µM) 83.3%; (100 µM) 27.8%.
In the case of `CC(C)C1CCCCC1O` (stereo not given), the growth (10 µM unless noted) is 107%.
Same read-out and setting: next, `CC(Br)C(OC(=O)c1ccccc1Cl)c1cc2c(cc1Br)OCO2` (stereo not given): 66.4%.
Turning to `O=C(/C=C/c1cccc(Oc2ccc(Cl)cc2)c1)c1ccccc1`, the growth was 110% (10 µM) and -36.3% (active) (100 µM).
`CCN(CC)CCOc1ccc(Cl)c(C)c1`: under “10 µM unless noted”, the growth is 103%.
`c1ccc(-c2nnn(-c3ccccc3)n2)cc1`: the growth (10 µM unless noted) was 111%.
For `CC(=O)/C=C/c1ccc(N(CCO)Cc2ccc(C(C)(C)C)cc2)cc1`, the growth is, setting by setting: (10 µM) 73.8%; (100 µM) -71% (active).
For `Cn1ncc(Cl)c1-c1cc(C(=O)N[C@H](CN)Cc2ccc(F)c(F)c2)oc1Cl`, under “10 µM unless noted”, the growth was -69.6% (active).
For the compound `COc1ccc2c(c1)cn1c3ccc(O)cc3[nH]c(=O)c21`, the growth (10 µM unless noted) is -6.77% (active).
As for `O=S(=O)(Nc1ccc(-n2cnc3cc(-c4ccc(O)cc4)ccc32)cc1)C1CC1`, the growth (10 µM unless noted) is 111%.
For `COc1ccc(Cl)cc1C(=O)NCCc1ccc(S(=O)(=O)NC(=O)NC2CCCCC2)cc1`, the growth reads like this: (10 µM) 103% and 118%; (100 µM) 63.2%.
As to `COc1ccc(-c2cscc2N)cc1`, the growth reads like this: (10 µM) 96.4%; (100 µM) 38.7%.
Consider `Cc1[nH]c(-c2nc3ccccc3[nH]2)c(C)c1C(=O)NC(C)C1CCCCC1` (stereo not given), for which the growth runs as follows: (10 µM) 59.8%; (100 µM) -87.1% (active).
Consider `COc1ccc(C(O)c2cc3c(N)c(C(=O)Nc4cccc5ccccc45)sc3nc2C)cc1` (stereo not given), for which the growth (10 µM unless noted) was 23.7%.
Regarding `CC(=O)/C=C/c1ccc(N(C)Cc2ccc(C(C)(C)C)cc2)cc1`, the growth by setting is: (10 µM) 86%; (100 µM) -71.8% (active).
Take `CCN(Cc1ccccc1)c1ccc(/C=C2\COc3ccccc3C2=O)cc1`: the growth is, setting by setting: (10 µM) 118%; (100 µM) 7.2% (active).
In the case of `Cc1c(C)c2c(c(C)c1NC(=O)/C=C\C(=O)O)CCC(C)(CCCC(C)CCCC(C)CCCC(C)C)O2` (stereo not given), the growth (10 µM unless noted) was -45.3% (active).
For the compound `CC#C[C@]1(O)CC[C@H]2[C@@H]3CCC4=CC(=O)CCC4=C3[C@@H](c3ccc4c(c3)OCO4)C[C@@]21C`, the growth reads like this: (10 µM) 66.6%; (100 µM) -15.2% (active).
`CCc1ccccc1-n1c(N)c(C#N)c(-c2ccc(OC)c(OC)c2)c(C#N)c1=O`: the growth was 107% (10 µM) and 47.4% (100 µM).
